According to PubChem BioAssay (NCATS):
Results filed as inconclusive are left out. Calls of active or inactive are those of the source. The call rests on the fitted dose curve; in most records, active means well fitted curve in the direction sought with a large enough effect; inconclusive means small, poorly fitted or top-dose-only effect, or another doubt; inactive means no such curve, though single readings can be large; an effect the other way counts as inactive or inconclusive.

Tests used:
NIH3T3 = assay: qHTS assay to identify novel small-molecules to repurpose for Merkel cell carcinoma treatment (AID 1296009); conditions: MCC and control cell lines, CellTiter-Glo viability, 72 h; at 44.8 µM (top of the series) unless noted; further: nearly all actives have a fitted effect of over 60% in size
Summary of the method: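 Cells were incubated with compound for 72 hr at 37 degree celsius before CellTiter-Glo addition. Luminescence was normalized with no-cell wells as full cytotoxicity and DMSO as baseline.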

C33A = assay: Primary qHTS to identify gynecologic anti-cancer compounds using libraries of approved drugs and bioactive compounds (AID 1345084); conditions: Gynecologic cancer cell panel viability, ATPlite luminescence, 48 h; series mostly up to 57.5 µM; further: on the % scale 0 is the no-effect control and ±100 the full control effect; nearly all actives have a fitted effect of over 55% in size
Summary of the method: (§1)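 48 h compound exposure at 37 C, 5% CO2; five-point qHTS. ATPlite luminescence readout of cell ATP.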

CAOV3 = assay: as above; conditions: Gynecologic cancer cell panel viability, ATPlite luminescence, 48 h; series mostly up to 57.5 µM
Summary of the method: as §1

CASKI = assay: as above; conditions: Gynecologic cancer cell panel viability, ATPlite luminescence, 48 h; series mostly up to 57.5 µM
Summary of the method: as §1

Es-2 = assay: as above; conditions: Gynecologic cancer cell panel viability, ATPlite luminescence, 48 h; series mostly up to 57.5 µM
Summary of the method: as §1

HeLa = assay: as above; conditions: Gynecologic cancer cell panel viability, ATPlite luminescence, 48 h; series mostly up to 57.5 µM
Summary of the method: as §1

Hek293T = assay: as above; conditions: Gynecologic cancer cell panel viability, ATPlite luminescence, 48 h, control line for the selectivity index; series mostly up to 57.5 µM
Summary of the method: as §1

JEG-3 = assay: as above; conditions: Gynecologic cancer cell panel viability, ATPlite luminescence, 48 h; series mostly up to 57.5 µM
Summary of the method: as §1

OV90 = assay: as above; conditions: Gynecologic cancer cell panel viability, ATPlite luminescence, 48 h; series mostly up to 57.5 µM
Summary of the method: as §1

PA-1 = assay: as above; conditions: Gynecologic cancer cell panel viability, ATPlite luminescence, 48 h; series mostly up to 57.5 µM
Summary of the method: as §1

SKOV3 = assay: as above; conditions: Gynecologic cancer cell panel viability, ATPlite luminescence, 48 h; series mostly up to 57.5 µM
Summary of the method: as §1

Tov-21-G = assay: as above; conditions: Gynecologic cancer cell panel viability, ATPlite luminescence, 48 h; series mostly up to 57.5 µM
Summary of the method: as §1

Tov112D = assay: as above; conditions: Gynecologic cancer cell panel viability, ATPlite luminescence, 48 h; series mostly up to 57.5 µM
Summary of the method: as §1

CN1C(=O)N(c2cc(Cl)cc(Cl)c2)C(=O)[C@@]1(C)Cc1ccc(Br)cc1
inactive: outcome (NIH3T3) | Potency (C33A) | Potency (CAOV3) | outcome (CASKI) | Potency (Es-2) | Potency (HeLa) | Potency (Hek293T) | Potency (JEG-3) | Potency (OV90) | Potency (PA-1) | Potency (SKOV3) | Potency (Tov-21-G) | Potency (Tov112D)

CC1=C2C(=O)C=C(CO)C2[C@H]2OC(=O)[C@H](C)[C@@H]2[C@@H](OC(=O)Cc2ccc(O)cc2)C1 (stereo partly specified)
inactive: outcome (NIH3T3) inactive [at 17.4 µM] | Potency (C33A) | Potency (CAOV3) | outcome (CASKI) | Potency (Es-2) | Potency (HeLa) | Potency (Hek293T) | Potency (JEG-3) | Potency (OV90) | Potency (PA-1) | Potency (SKOV3) | Potency (Tov-21-G) | Potency (Tov112D)

CC1OC(O[C@@H]2[C@@H](O)[C@H](OC(=O)[C@]34CCC(C)(C)C[C@H]3C3=CCC5[C@@]6(C)CC[C@H](O[C@@H]7O[C@H](C(=O)O)[C@@H](O)[C@H](O[C@@H]8OC[C@@H](O)[C@H](O)[C@H]8O)[C@H]7O[C@@H]7O[C@H](CO)[C@H](O)[C@H](O)[C@H]7O)[C@@](C)(C=O)C6CC[C@@]5(C)[C@]3(C)C[C@H]4O)O[C@H](C)[C@@H]2OC2OC(C)C(OC3OCC(O)C(O)C3O)C(O)C2O)C(O)C(O)C1O (stereo partly specified)
inactive: outcome (NIH3T3) inactive [at 9.27 µM] | activity change, negative = cytotoxicity (C33A) 2.48% [at 6.55 µM] | activity change, negative = cytotoxicity (CAOV3) 7.91% [at 6.55 µM] | activity change, negative = cytotoxicity (CASKI) 19.4% [at 6.55 µM] | activity change, negative = cytotoxicity (Es-2) -0.176% [at 6.55 µM] | activity change, negative = cytotoxicity (HeLa) 18.4% [at 6.55 µM] | activity change, negative = cytotoxicity (Hek293T) 1.68% [at 6.55 µM] | activity change, negative = cytotoxicity (JEG-3) 0.0438% [at 6.55 µM] | activity change, negative = cytotoxicity (OV90) 6.42% [at 6.55 µM] | activity change, negative = cytotoxicity (PA-1) -6.4% [at 6.55 µM] | activity change, negative = cytotoxicity (SKOV3) -2.08% [at 6.55 µM] | activity change, negative = cytotoxicity (Tov-21-G) 5.64% [at 6.55 µM] | activity change, negative = cytotoxicity (Tov112D) 10.7% [at 6.55 µM]

CC(C)=C1CC2C(CCC2(C)O)C(C)(O)CC1=O (stereo unspecified)
inactive: outcome (NIH3T3) | Potency (C33A) | Potency (CAOV3) | outcome (CASKI) | Potency (Es-2) | Potency (HeLa) | Potency (Hek293T) | Potency (JEG-3) | Potency (OV90) | Potency (PA-1) | Potency (SKOV3) | Potency (Tov-21-G) | Potency (Tov112D)

O=S(=O)(O)c1ccc(Nc2ncnc3c2ncn3[C@@H]2O[C@H](CO)[C@@H](O)[C@H]2O)cc1
inactive: outcome (NIH3T3) | Potency (C33A) | Potency (CAOV3) | outcome (CASKI) | Potency (Es-2) | Potency (HeLa) | Potency (Hek293T) | Potency (JEG-3) | Potency (OV90) | Potency (PA-1) | Potency (SKOV3) | Potency (Tov-21-G) | Potency (Tov112D)

C=C1C2CCC3CC2(CC(O)C2(O)C1CC(OC1OC(CO)C(O)C(O)C1O)C2(C)C)CC3(C)O (stereo unspecified)
inactive: outcome (NIH3T3) inactive [at 17.4 µM] | Potency (C33A) | Potency (CAOV3) | outcome (CASKI) | Potency (Es-2) | Potency (HeLa) | Potency (Hek293T) | Potency (JEG-3) | Potency (OV90) | Potency (PA-1) | Potency (SKOV3) | Potency (Tov-21-G) | Potency (Tov112D)

C[C@]1(OC(=O)/C=C\c2ccc(O)cc2)C[C@@H](O)[C@]2(O)C=CO[C@@H](O[C@@H]3O[C@H](CO)[C@@H](O)[C@H](O)[C@H]3O)C12 (stereo partly specified)
inactive: outcome (NIH3T3) inactive [at 17.4 µM] | Potency (C33A) | Potency (CAOV3) | outcome (CASKI) | Potency (Es-2) | Potency (HeLa) | Potency (Hek293T) | Potency (JEG-3) | Potency (OV90) | Potency (PA-1) | Potency (SKOV3) | Potency (Tov-21-G) | Potency (Tov112D)

Cc1cc(CO)c(O)c(C(=O)CC2CC(=O)NC(=O)C2)c1
inactive: outcome (NIH3T3) | Potency (C33A) | Potency (CAOV3) | outcome (CASKI) | Potency (Es-2) | Potency (HeLa) | Potency (Hek293T) | Potency (JEG-3) | Potency (OV90) | Potency (PA-1) | Potency (SKOV3) | Potency (Tov-21-G) | Potency (Tov112D)

C/C(=C\C1CCC(C)C2CCC3(C)OC123)C(=O)O (stereo unspecified)
inactive: outcome (NIH3T3) | Potency (C33A) | Potency (CAOV3) | outcome (CASKI) | Potency (Es-2) | Potency (HeLa) | Potency (Hek293T) | Potency (JEG-3) | Potency (OV90) | Potency (PA-1) | Potency (SKOV3) | Potency (Tov-21-G) | Potency (Tov112D)

CC(C(=O)Nc1cc(C#N)ccc1CCCC(=O)O)c1ccc(F)c2ccccc12 (stereo unspecified)
inactive: outcome (NIH3T3) | Potency (C33A) | Potency (CAOV3) | outcome (CASKI) | Potency (Es-2) | Potency (HeLa) | Potency (Hek293T) | Potency (JEG-3) | Potency (OV90) | Potency (PA-1) | Potency (SKOV3) | Potency (Tov-21-G) | Potency (Tov112D)

C=C1CC[C@@]2(OC1)O[C@H]1CC3C4CC=C5C[C@@H](O[C@@H]6O[C@@H](C)[C@H](O)[C@@H](O)[C@H]6O)C[C@@H](O[C@@H]6O[C@H](C)[C@H](O)[C@H](O)[C@H]6O[C@@H]6O[C@@H](C)[C@H](O)[C@@H](O)[C@H]6O)[C@]5(C)C4CC[C@]3(C)[C@H]1[C@@H]2C (stereo partly specified)
inactive: outcome (NIH3T3) inactive [at 9.27 µM] | activity change, negative = cytotoxicity (C33A) 1.56% [at 11.6 µM] | activity change, negative = cytotoxicity (CAOV3) 10.5% [at 11.6 µM] | activity change, negative = cytotoxicity (CASKI) -15.2% [at 11.6 µM] | activity change, negative = cytotoxicity (Es-2) 20.8% [at 11.6 µM] | activity change, negative = cytotoxicity (HeLa) 18.7% [at 11.6 µM] | activity change, negative = cytotoxicity (Hek293T) 5.62% [at 11.6 µM] | activity change, negative = cytotoxicity (JEG-3) -4.67% [at 11.6 µM] | activity change, negative = cytotoxicity (OV90) -12.6% [at 11.6 µM] | activity change, negative = cytotoxicity (PA-1) -0.609% [at 11.6 µM] | activity change, negative = cytotoxicity (SKOV3) -7.76% [at 11.6 µM] | activity change, negative = cytotoxicity (Tov-21-G) -15.7% [at 11.6 µM] | activity change, negative = cytotoxicity (Tov112D) 1.88% [at 11.6 µM]

Cn1cc(Nc2cnccc2C(=O)O)c2cccnc21
inactive: outcome (NIH3T3) | Potency (C33A) | Potency (CAOV3) | outcome (CASKI) | Potency (Es-2) | Potency (HeLa) | Potency (Hek293T) | Potency (JEG-3) | Potency (OV90) | Potency (PA-1) | Potency (SKOV3) | Potency (Tov-21-G) | Potency (Tov112D)
